Screening results deposited in PubChem by National Center for Advancing Translational Sciences (NCATS).
HP1b binding inh = blocks HP1-beta chromodomain binding to methylated histone tails. AID 540317. AlphaScreen HP1-beta / biotin-H3K9me3 peptide binding. Potency, µM (titrated, usually from 114 µM), for inactives: at the highest dose activity change, negative = inhibition, actives largely listed as inhibitors. P83916. 390,000 compounds, 0.56% hits; further: potency means the concentration at half of the fitted maximal effect; nearly all actives have a fitted effect of over 70% in size
Target sequence (P83916 whole entry, looked up): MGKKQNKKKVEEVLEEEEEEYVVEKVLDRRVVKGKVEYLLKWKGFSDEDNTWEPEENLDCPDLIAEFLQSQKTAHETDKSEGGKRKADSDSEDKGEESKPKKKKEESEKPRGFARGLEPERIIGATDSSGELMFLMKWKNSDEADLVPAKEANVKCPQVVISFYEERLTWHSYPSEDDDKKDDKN
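Compound inhibition of the preformed complex between 50 nM HP1-beta and 50 nM biotinylated H3K9me3 peptide was read by AlphaScreen. Buffer was PBS pH 7.4 with 0.01% Tween-20. Incubations ran 30 min at room temperature, with 10 ug/mL donor/acceptor beads.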
BAZ2B block = blocks human BAZ2B. Potency, µM (highest dose often 114 µM), for the others: at the highest dose activity change, negative = inhibition, hits mostly inhibitors. Q9UIF8. 360,000 compounds, 4.4% hits. AlphaScreen BAZ2B-H3K14Ac peptide displacement. AID 504333; further: potency means the concentration at half of the fitted maximal effect; on the % scale 0 is the no-effect control and ±100 the full control effect; nearly all actives have a fitted effect of over 60% in size
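Inhibition is scored as reduced AlphaScreen emission. The BAZ2B/b-H3(5-23)K14Ac complex (50 nM each) in PBS pH 7.4, 0.01% Tween-20 meets compound (up to 110 uM) for 30 min at RT before bead addition.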
G9a inh = inhibitors of human histone lysine methyltransferase G9a; G9a H3K9 monomethylation, AlphaScreen, 2 h; Potency, µM (series often up to 102 µM), inactives show top-dose activity, negative = inhibition, actives largely listed as inhibitors; Q96KQ7; 350,000 compounds, 8.8% hits; further: potency means the concentration at half of the fitted maximal effect; on the % scale 0 is the no-effect control and ±100 the full control effect; nearly all actives have a fitted effect of over 75% in size
Target sequence (Q96KQ7 913-1193 limits assumed): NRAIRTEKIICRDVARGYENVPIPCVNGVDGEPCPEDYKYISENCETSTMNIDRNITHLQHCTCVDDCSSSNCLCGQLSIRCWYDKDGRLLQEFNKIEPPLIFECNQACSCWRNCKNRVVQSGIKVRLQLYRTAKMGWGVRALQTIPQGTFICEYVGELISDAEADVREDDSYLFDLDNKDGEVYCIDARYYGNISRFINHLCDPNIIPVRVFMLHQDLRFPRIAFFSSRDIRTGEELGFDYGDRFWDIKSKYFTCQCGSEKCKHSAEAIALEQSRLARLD
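Methyltransferase reactions run at room temperature for 2 h (20 nM enzyme, 500 nM biotin-H3K9 peptide, 20 uM SAM) after a 15 min compound preincubation; product detected by AlphaScreen beads and anti-H3K9me1 antibody.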
JMJD2A Tudor inh = blocks the human JMJD2A Tudor domain; Potency, µM (highest dose often 114 µM), for inactives: top-dose activity change, negative = inhibition, most hits filed as inhibitors; AlphaScreen JMJD2A-Tudor / H3K4me3 peptide binding; 390,000 compounds, 4.4% hits; further: potency means the concentration at half of the fitted maximal effect; on the % scale 0 is the no-effect control and ±100 the full control effect; nearly all actives have a fitted effect of over 50% in size
Six1-Eya2 inh = inhibitors of human Six1/Eya2 interaction | AID 651725 | 360,000 compounds, 0.56% hits | activity change, % (concentration not given with the values) | AlphaScreen GST-Six1/His-Eya2 binding, biochemical; active compounds read low | Q15475+O00167; in the data active means activity change below about -65%; inconclusive means mostly about -30% to -63%; further: on the % scale 0 is the no-effect control and ±100 the full control effect
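Homogeneous AlphaScreen proximity assay pairing GST-Six1 with His-tagged Eya2 (added as 5X mix: 250 nM and 500 nM) in 50 mM Tris pH 8.0, 300 mM NaCl, 1 mM TCEP. Glutathione donor and nickel acceptor beads; 1 h, 37 °C, dark.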
CtBP-E1A inh = inhibitors of CtBP/E1A interaction; AlphaScreen GST-E1A/His-CtBP binding, 1536-well; active compounds read low; activity change, % (test concentration not listed); 340,000 compounds, 0.49% hits; AID 651724; in the data active means activity change below about -65%; inconclusive means mostly about -30% to -63%; further: on the % scale 0 is the no-effect control and ±100 the full control effect
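GST-E1A and His-tagged CtBP (125 nM each as 5X stock) were preincubated with pin-transferred compound for 2 h at 37 °C in the dark, then glutathione donor and nickel acceptor beads were added for 1 h before AlphaScreen reading.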
* hit, by the source's call; ? = inconclusive; nt = not tested or not shown; ! = not confirmed by another sample; [ ] = another dose, or the depositor's remark. Compounds with a hit are over-represented: about 10% of the library has one in this group of screens. Unless noted, the call rests on the fitted dose curve; in most records, active means well fitted inhibition curve with a large enough effect; inconclusive means small, poorly fitted or top-dose-only effect; inactive means no such curve, though single readings can be large or run the other way.

SMILES	HP1b binding inh	BAZ2B block	G9a inh	JMJD2A Tudor inh	Six1-Eya2 inh	CtBP-E1A inh
CSc1cccc(NC(=O)CN2CCN(Cc3ccccc3C)S2(=O)=O)c1	27%	-17%	5%[59 µM]	-6%	nt	nt
O=C(NCCCN1CCCCC1)c1ccc2c(c1)NC(=O)c1ccccc1S2	21%	-4%[57.1 µM]	50µM*	-19%	2	nt
Cc1cc(NC(=O)CSc2nnc(-c3ccco3)n2C)no1	30%	8%	21%[12.7 µM]	-18%	8	nt
OCl	nt	nt	24%[59 µM]	nt	nt	nt
O=C(NCc1ccc(F)cc1)c1ccc(Nc2nc3ccccc3n3nnnc23)cc1	13%	-12%	8%[59 µM]	-15%	nt	nt
COc1ccc(-c2nc(CS(=O)CC(=O)NC3CCCCC3)c(C)o2)cc1OC (stereo not given)	39%	-15%	?	-5%	-1	-12
COc1cc(C(=O)N=c2sc3c(C)ccc(OC)c3n2C)cc(OC)c1OC	41%	5%	nt	-2%	7	7
NS(=O)(=O)c1ccc(-c2ccc(/C=C3\SC(=S)N(C4CCS(=O)(=O)C4)C3=O)o2)cc1 (stereo not given)	12%	-28%	?	-20%	-10	-8
O=C(NCc1ccco1)c1cccnc1-c1nc2ccccc2s1	?	-34%	?	79µM*	-7	4
O=C(OCC(=O)N1CCCc2ccccc21)c1c(F)cccc1F	30%	20%	?	0%	9	-10
O=C(Nc1ccccc1C(=O)NCCCN1CCOCC1)c1ccc(Cl)cc1	11%	-14%	27%	-4%	-2	0
CC(=O)N1CCc2c(sc3c2c(=O)n(-c2ccccc2)c(=O)n3CC(=O)c2ccc(Cl)cc2)C1	18%	4%	2%[59 µM]	-12%	nt	nt
CCN(CCCNC(=O)COc1cc(=O)n(C)c2ccccc12)c1cccc(C)c1	-1%	50µM*	35µM*	?	-23	-17
CCc1ccc(CNC(=O)Cc2ccc(NC(=O)N3CCSc4ncccc43)cc2)cc1	40%	-3%	?	-15%	nt	nt
O=C(CN1CCC(NC(=O)c2ccccc2Cl)CC1)NCc1ccco1	?	-2%	-38%	-14%	-1	nt
C=CCN(CC=C)CCOc1ccccc1	-18%	56µM*	13µM*	3.5µM*	6	-1
CC1=C(C(=O)N(C)C)CC(CC(=O)NCc2cccs2)C(=O)N1CCC1=CCCCC1 (stereo not given)	nt	nt	nt	nt	-7	-9
CCN1CCN(c2ccc(S(=O)(=O)N3CCCCC3)cc2NC(=O)c2ccc(OC(F)F)cc2)CC1	-3%	-3%	14µM*	-18%	-6	-17
Cc1ccc(S(=O)(=O)NC(=O)c2ccc(F)cc2)c(C)c1	24%	-1%	-4%	-27%	1	-1
O=C(CCCSc1nc2ccccc2s1)NCc1ccco1	0%	-1%	79µM*	-11%	-4	-2
CC(C)(C)N(Cc1ccccc1)C(=O)COC(=O)C1CCN(c2ccc(C(F)(F)F)cn2)CC1	49%	6%	?	16%	3	15
Cc1c(C(=O)N(C)C)sc2nc(-c3ccccn3)[nH]c(=O)c12	8%	10µM*	?	50µM*	-89*	-97*
CCOc1ccc(N(C)C(CNS(=O)(=O)c2ccccc2)c2ccccc2)cc1 (stereo not given)	?	11µM*	11µM*	28µM*	nt	nt
CCN1CCN(c2nc(-c3cccnc3)nc3ccccc23)CC1	5%	-34%	?	89µM*	-2	-10
C#CCOCCOCCOCCNc1nc(N2CCN(C(=O)[C@H](CCCCN)n3cc(CN)nn3)CC2)nc(N2CCN(C(=O)[C@H](CCC(=O)O)n3cc([C@@H](N)CCCCN)nn3)CC2)n1	32%	nt	nt	89µM*	-15	-14
SMILES	HP1b binding inh	BAZ2B block	G9a inh	JMJD2A Tudor inh	Six1-Eya2 inh	CtBP-E1A inh
O=C(O)CCNC(=O)/C(=C\c1ccco1)NC(=O)c1ccco1	34%	0%	22µM*	-13%	-2	nt
Cc1ccc(-n2c(-c3nn(C)cc3Cl)n[nH]c2=S)cc1	27%	2%	3.2µM*	8.9µM*	2	3
CCCn1nnc(NC(=S)NC(=O)/C=C/c2ccco2)n1	-15%	-29%	22µM*	28µM*	-4	-2
CCc1ccc(NC2=NCC(c3ccccc3)S2)cc1 (stereo not given)	114%	-5%	6%	22%	2	2
CC(C)CCSc1nc2c(c(=O)[nH]c(=O)n2C)n1CCCc1ccccc1	34%	7%	40µM*	-1%	-1	-4
N#CC1=C(SCc2ccccc2)NC2=C(C(=O)CCC2)C1c1ccc2c(c1)OCO2 (stereo not given)	-2%	-38%	4%[2.33 µM]	45µM*	-13	-11
COc1ccc(Br)cc1C1Nc2cccc3cccc(c23)N1	-17%	45µM*	-6%[0.501 µM]	?	-13	-6
Cc1cc(N2CCN(C)CC2)nc2ccc(NC(=S)N3CCN(c4ccc(Cl)cc4)CC3)cc12	-18%	-29%	40µM*	-30%	5	1
Cn1c(C23CC4CC(CC(C4)C2)C3)n[nH]c1=S	0%	6%	22µM*	5.6µM*	5	-11
Cc1ccc(-n2c(C)nc3oc4ccccc4c(=O)c3c2=O)cc1	-25%	45µM*	56µM*	50µM*	-20	-23
CCc1ccc(C2CC(c3ccccc3)Nc3nc(N)nn32)cc1 (stereo not given)	55%	-20%	6%	-8%	7	2
CCOC(=O)CCCCC(=O)c1[nH]c(=O)[nH]c1CSc1nc(C)cc(C)n1	27%	?	?	-29%	-6	-2
O=[N+]([O-])c1ccc(C2CN=C(Nc3ccccc3)S2)cc1 (stereo not given)	0%	?	45µM*	-30%	-7	2
COCCNC(=O)C1CCCN(C(=O)c2ccnc(Cl)c2)CC1 (stereo not given)	nt	nt	nt	nt	5	5
COc1ccc2sc(N(CCCN(C)C)C(=O)c3ccc(S(=O)(=O)N4CCc5ccccc5C4)cc3)nc2c1	-25%	-39%	32µM*	56µM*	-26	-2
O=C(Nc1ccccc1)c1sccc1Oc1ccc([N+](=O)[O-])cc1F	-9%	25µM*	28µM*	?	?	?
COc1ccccc1N(C(=O)c1snc(C(N)=O)c1N)C(C(=O)NC1CCCC1)c1ccc(N(C)C)cc1 (stereo not given)	-28%	35µM*	-6%	?	13	1
CCN1CCN(Cc2c(C(=O)N/N=C(\C)c3ccc(Cl)c(Cl)c3)nnn2-c2nonc2N)CC1	nt	-34%	45µM*	nt	nt	nt
O=S(=O)(Nc1ccc(Br)cc1)c1cccc2nonc12	7%	-34%	79µM*	-29%	-4	0
Cc1nc2scc(C)n2c(=O)c1S(=O)(=O)NCCc1ccccc1	5%	-3%	-6%[59 µM]	-13%	0	3
COc1ccc(C2c3[nH]c4ccccc4c3C[C@H]3C(=O)N(C4CCN(Cc5ccccc5)CC4)CC(=O)N23)cc1OC (stereo not given in full)	-7%	?	13µM*	?	?	-3
CC(NCc1ccc(F)cc1)C(=O)NC1CCCCC1 (stereo not given)	?	-2%	nt	?	4	nt
O=C(Oc1c(Cl)cc(Cl)c2cccnc12)c1cccs1	125%	24%	13%[59 µM]	38%	-67*	-82*
